Inconclusive results are not listed. Calls of active or inactive are those of the source. The calls were made as follows, unless noted: active = hit-call score of the fitted dose curve at least 0.9, where 1 is the maximum; inconclusive = response in the unintended direction; inactive = score below 0.9.
test system: not listed separately; assay: ATG_M_06_TRANS: Attagene TRANS-FACTORIAL HepG2 Assay for M06 Transcription Factor (Internal Marker) (AID 2282983); details: HepG2 Attagene TRANS M06 internal marker reporter;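 also: reporter transcript level by RT-PCR then capillary electrophoresis fluorescence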
Outline: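 Cells: HepG2, transient multi-reporter transfection. Exposure: 24 h. Detection: RT-PCR, 6-FAM labelling, HpaI digestion (2 h, 37 °C), capillary electrophoresis. Baseline: DMSO.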

Which outcome does the source give for `CCc1nn(C)c(C(=O)NCc2ccc(C(C)(C)C)cc2)c1Cl` here?
Its outcome is “inactive”.

For `CCOC(=O)CC(SP(=S)(OC)OC)C(=O)OCC` (configuration not stated), which outcome is on record?
Its outcome is “inactive”.

Which outcome does the source give for `C=CCC1=C(C)[C@@H](OC(=O)[C@@H]2[C@@H](C=C(C)C)C2(C)C)CC1=O` here?
The outcome was “inactive”.

For `CC(C)C1(C)N=C(c2nc3ccccc3cc2C(=O)O)NC1=O` (configuration not stated), which outcome is on record?
Its outcome is “inactive”.

For `COP(N)(=O)SC` (configuration not stated), which outcome is on record?
Its outcome is “inactive”.

For `Oc1ccccc1-c1ccccc1`, which outcome is on record?
Its outcome is “inactive”.

Which outcome does the source give for `CCCCC(CC)COC(=O)c1ccccc1C(=O)OCC(CC)CCCC` (configuration not stated) here?
Its outcome is “inactive”.

For `CCNc1nc(Cl)nc(NCC)n1`, which outcome is on record?
Its outcome is “inactive”.

With `CCCCNC(=O)n1c(NC(=O)OC)nc2ccccc21` as the compound, how does the outcome read?
The outcome was “inactive”.

With `CCOC(=O)C(Cl)Cc1cc(-n2nc(C)n(C(F)F)c2=O)c(F)cc1Cl` (configuration not stated) as the compound, how does the outcome read?
Its outcome is “inactive”.

With `O=C(O)c1nc(Cl)ccc1Cl` as the compound, how does the outcome read?
The outcome was “inactive”.

For `COc1nc(C)nc(NC(=O)NS(=O)(=O)c2ccccc2Cl)n1`, which outcome is on record?
The outcome was “inactive”.

Which outcome does the source give for `C#CCOS(=O)OC1CCCCC1Oc1ccc(C(C)(C)C)cc1` (configuration not stated) here?
The outcome was “inactive”.

Which outcome does the source give for `CNC(=S)S` here?
Its outcome is “inactive”.

With `CCON=C(CC)C1=C(O)CC(c2c(C)cc(C)cc2C)CC1=O` (configuration not stated) as the compound, how does the outcome read?
The outcome was “inactive”.

Which outcome does the source give for `O=C(O)COc1nc(Cl)c(Cl)cc1Cl` here?
The outcome was “inactive”.

Which outcome does the source give for `CC1=C(C(=O)Nc2ccccc2)SCCO1` here?
The outcome was “inactive”.

With `COP(=S)(OC)Oc1nc(Cl)c(Cl)cc1Cl` as the compound, how does the outcome read?
The outcome was “inactive”.

Which outcome does the source give for `CCOc1cc(Oc2ccc(C(F)(F)F)cc2Cl)ccc1[N+](=O)[O-]` here?
Its outcome is “inactive”.

For `Cc1ccc(-c2c(Cl)nc(C#N)n2S(=O)(=O)N(C)C)cc1`, which outcome is on record?
The outcome was “inactive”.

test system: not listed separately; assay: ATG_M_32_TRANS: Attagene TRANS-FACTORIAL HepG2 Assay for M32 Transcription Factor (Internal Marker) (AID 2282984); details: HepG2 Attagene TRANS M32 internal marker reporter;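 also: transcript level of a background control reporter unit measured by RT-PCR and capillary electrophoresis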
Outline: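 Capillary electrophoresis of 6-FAM-labelled reporter fragments gives the signal; data fitted for gain over DMSO negative control. Source: HepG2 cells bearing transient multiple reporter transcription units, 24 h exposure.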

With `CCOC(=O)CC(SP(=S)(OC)OC)C(=O)OCC` (configuration not stated) as the compound, how does the outcome read?
The outcome was “inactive”.

With `CC(C)C1(C)N=C(c2nc3ccccc3cc2C(=O)O)NC1=O` (configuration not stated) as the compound, how does the outcome read?
Its outcome is “inactive”.

With `COP(N)(=O)SC` (configuration not stated) as the compound, how does the outcome read?
Its outcome is “inactive”.

For `Oc1ccccc1-c1ccccc1`, which outcome is on record?
The outcome was “inactive”.

With `CS/C(C)=N/OC(=O)N(C)SN(C)C(=O)O/N=C(\C)SC` as the compound, how does the outcome read?
Its outcome is “inactive”.

For `CCCCC(CC)COC(=O)c1ccccc1C(=O)OCC(CC)CCCC` (configuration not stated), which outcome is on record?
The outcome was “inactive”.

For `CCNc1nc(Cl)nc(NCC)n1`, which outcome is on record?
Its outcome is “inactive”.

Which outcome does the source give for `O=C(Nc1ccccc1)Nc1ccnc(Cl)c1` here?
Its outcome is “inactive”.

For `CCOC(=O)C(Cl)Cc1cc(-n2nc(C)n(C(F)F)c2=O)c(F)cc1Cl` (configuration not stated), which outcome is on record?
The outcome was “inactive”.

With `O=C(O)c1nc(Cl)ccc1Cl` as the compound, how does the outcome read?
The outcome was “inactive”.

Which outcome does the source give for `COc1nc(C)nc(NC(=O)NS(=O)(=O)c2ccccc2Cl)n1` here?
The outcome was “inactive”.

Which outcome does the source give for `CNC(=S)S` here?
The outcome was “inactive”.

Which outcome does the source give for `CCON=C(CC)C1=C(O)CC(c2c(C)cc(C)cc2C)CC1=O` (configuration not stated) here?
The outcome was “inactive”.

For `Cc1c(F)c(F)c(COC(=O)C2C(/C=C(\Cl)C(F)(F)F)C2(C)C)c(F)c1F` (configuration not stated), which outcome is on record?
Its outcome is “inactive”.

Which outcome does the source give for `CC1=C(C(=O)Nc2ccccc2)SCCO1` here?
The outcome was “inactive”.

Which outcome does the source give for `Fc1ccc(Oc2ccnc3cc(Cl)cc(Cl)c23)cc1` here?
Its outcome is “inactive”.

target: Nuclear receptor subfamily 4 group A member 2 (Homo sapiens) (UniProt P43354); assay: ATG_NURR1_TRANS: Attagene TRANS-FACTORIAL HepG2 Assay for human Nuclear Receptor Related Protein 1 (NURR1) (AID 2282985); details: HepG2 Attagene TRANS reporter, mRNA readout
Sequence (P43354 whole entry, looked up): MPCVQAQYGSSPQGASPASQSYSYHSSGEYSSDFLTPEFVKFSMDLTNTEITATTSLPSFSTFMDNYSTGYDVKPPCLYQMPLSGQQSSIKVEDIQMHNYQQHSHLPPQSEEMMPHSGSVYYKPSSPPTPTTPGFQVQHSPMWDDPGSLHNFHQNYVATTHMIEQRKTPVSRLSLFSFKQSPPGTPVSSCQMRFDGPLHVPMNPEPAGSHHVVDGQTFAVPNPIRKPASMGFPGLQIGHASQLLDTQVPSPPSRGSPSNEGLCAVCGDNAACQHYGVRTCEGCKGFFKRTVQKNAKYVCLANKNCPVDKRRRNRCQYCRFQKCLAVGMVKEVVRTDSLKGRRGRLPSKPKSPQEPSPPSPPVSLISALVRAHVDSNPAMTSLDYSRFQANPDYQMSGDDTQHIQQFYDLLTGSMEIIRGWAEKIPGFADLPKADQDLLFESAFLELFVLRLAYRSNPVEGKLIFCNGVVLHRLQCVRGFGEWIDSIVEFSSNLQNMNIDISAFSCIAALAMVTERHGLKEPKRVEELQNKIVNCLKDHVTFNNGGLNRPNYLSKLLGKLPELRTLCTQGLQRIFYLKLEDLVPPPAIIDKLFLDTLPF
Outline: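 HepG2 / transient MRTU transfection / 24 h compound exposure / RT-PCR + CE fluorescence of reporter mRNA / gain-of-signal vs DMSO.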

For `CCOC(=O)CC(SP(=S)(OC)OC)C(=O)OCC` (configuration not stated), which outcome is on record?
Its outcome is “inactive”.

For `CC(C)C1(C)N=C(c2nc3ccccc3cc2C(=O)O)NC1=O` (configuration not stated), which outcome is on record?
Its outcome is “inactive”.

For `COP(N)(=O)SC` (configuration not stated), which outcome is on record?
The outcome was “inactive”.

Which outcome does the source give for `Oc1ccccc1-c1ccccc1` here?
Its outcome is “inactive”.

For `CS/C(C)=N/OC(=O)N(C)SN(C)C(=O)O/N=C(\C)SC`, which outcome is on record?
The outcome was “inactive”.

With `CCCCC(CC)COC(=O)c1ccccc1C(=O)OCC(CC)CCCC` (configuration not stated) as the compound, how does the outcome read?
The outcome was “inactive”.

For `O=C(Nc1ccccc1)Nc1ccnc(Cl)c1`, which AC50 is on record?
The AC50 was 50 µM (active).

With `O=C(O)c1nc(Cl)ccc1Cl` as the compound, how does the outcome read?
The outcome was “inactive”.

With `CN(C)C(=S)SSC(=S)N(C)C` as the compound, how does the outcome read?
The outcome was “inactive”.

Which outcome does the source give for `CNC(=S)S` here?
The outcome was “inactive”.

For `O=C(O)COc1nc(Cl)c(Cl)cc1Cl`, which outcome is on record?
Its outcome is “inactive”.

With `Cc1c(F)c(F)c(COC(=O)C2C(/C=C(\Cl)C(F)(F)F)C2(C)C)c(F)c1F` (configuration not stated) as the compound, how does the outcome read?
Its outcome is “inactive”.

Which outcome does the source give for `COP(=S)(OC)Oc1nc(Cl)c(Cl)cc1Cl` here?
The outcome was “inactive”.

With `Fc1ccc(Oc2ccnc3cc(Cl)cc(Cl)c23)cc1` as the compound, how does the outcome read?
Its outcome is “inactive”.

target: Transcriptional activator Myb (Homo sapiens) (UniProt P10242); assay: ATG_Myb_CIS: Attagene CIS-FACTORIAL HepG2 Assay for human Myeloblastosis (Myb) Proto-Oncogene Transcription Factor (AID 2282986; active = hit-call score of the fitted dose curve at least 0.9, where 1 is the maximum; inactive = score below 0.9); details: HepG2 Attagene CIS-FACTORIAL Myb reporter transcription; actives raise or lower the signal
Sequence (P10242 whole entry, looked up): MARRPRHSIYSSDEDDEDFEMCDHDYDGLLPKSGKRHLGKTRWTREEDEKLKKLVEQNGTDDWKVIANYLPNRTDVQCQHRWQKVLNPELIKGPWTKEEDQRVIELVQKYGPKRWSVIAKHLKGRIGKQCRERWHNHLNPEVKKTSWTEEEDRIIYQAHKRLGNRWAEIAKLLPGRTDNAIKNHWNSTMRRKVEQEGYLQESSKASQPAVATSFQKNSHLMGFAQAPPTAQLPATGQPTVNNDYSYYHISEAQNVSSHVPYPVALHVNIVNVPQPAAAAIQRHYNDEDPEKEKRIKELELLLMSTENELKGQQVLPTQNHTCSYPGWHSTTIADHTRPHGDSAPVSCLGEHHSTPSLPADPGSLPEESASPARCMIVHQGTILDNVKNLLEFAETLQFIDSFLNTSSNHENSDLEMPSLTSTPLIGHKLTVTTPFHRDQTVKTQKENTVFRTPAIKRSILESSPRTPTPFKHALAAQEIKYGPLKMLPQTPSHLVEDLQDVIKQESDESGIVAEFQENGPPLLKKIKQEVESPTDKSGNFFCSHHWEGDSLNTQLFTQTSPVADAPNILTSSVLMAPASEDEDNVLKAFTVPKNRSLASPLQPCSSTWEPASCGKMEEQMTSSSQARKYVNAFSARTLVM
Outline: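 Multiplexed cis-reporter system in HepG2: transient transfection, 24 h treatment, mRNA readout by RT-PCR and capillary electrophoresis. Both increases and decreases are scored versus DMSO negative control.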

Which outcome does the source give for `CCc1nn(C)c(C(=O)NCc2ccc(C(C)(C)C)cc2)c1Cl` here?
Its outcome is “inactive”.

Which outcome does the source give for `CCOC(=O)CC(SP(=S)(OC)OC)C(=O)OCC` (configuration not stated) here?
Its outcome is “inactive”.

For `C=CCC1=C(C)[C@@H](OC(=O)[C@@H]2[C@@H](C=C(C)C)C2(C)C)CC1=O`, which outcome is on record?
Its outcome is “inactive”.

Which outcome does the source give for `CC(C)C1(C)N=C(c2nc3ccccc3cc2C(=O)O)NC1=O` (configuration not stated) here?
Its outcome is “inactive”.

With `COP(N)(=O)SC` (configuration not stated) as the compound, how does the outcome read?
The outcome was “inactive”.

With `Oc1ccccc1-c1ccccc1` as the compound, how does the outcome read?
Its outcome is “inactive”.

For `CS/C(C)=N/OC(=O)N(C)SN(C)C(=O)O/N=C(\C)SC`, which outcome is on record?
The outcome was “inactive”.

With `CCCCC(CC)COC(=O)c1ccccc1C(=O)OCC(CC)CCCC` (configuration not stated) as the compound, how does the outcome read?
The outcome was “inactive”.

For `CCNc1nc(Cl)nc(NCC)n1`, which outcome is on record?
The outcome was “inactive”.

With `O=C(Nc1ccccc1)Nc1ccnc(Cl)c1` as the compound, how does the outcome read?
The outcome was “inactive”.

For `CCCCNC(=O)n1c(NC(=O)OC)nc2ccccc21`, which outcome is on record?
Its outcome is “inactive”.

For `CCOC(=O)C(Cl)Cc1cc(-n2nc(C)n(C(F)F)c2=O)c(F)cc1Cl` (configuration not stated), which outcome is on record?
The outcome was “inactive”.

Which outcome does the source give for `O=C(O)c1nc(Cl)ccc1Cl` here?
The outcome was “inactive”.

For `COc1nc(C)nc(NC(=O)NS(=O)(=O)c2ccccc2Cl)n1`, which outcome is on record?
Its outcome is “inactive”.

Which outcome does the source give for `CN(C)C(=S)SSC(=S)N(C)C` here?
The outcome was “inactive”.

For `C#CCOS(=O)OC1CCCCC1Oc1ccc(C(C)(C)C)cc1` (configuration not stated), which outcome is on record?
Its outcome is “inactive”.

For `CNC(=S)S`, which outcome is on record?
Its outcome is “inactive”.

For `N#Cc1cc(Br)c(O)c(Br)c1`, which outcome is on record?
The outcome was “inactive”.

For `CCON=C(CC)C1=C(O)CC(c2c(C)cc(C)cc2C)CC1=O` (configuration not stated), which outcome is on record?
The outcome was “inactive”.

Which outcome does the source give for `O=C(O)COc1nc(Cl)c(Cl)cc1Cl` here?
The outcome was “inactive”.

For `Cc1c(F)c(F)c(COC(=O)C2C(/C=C(\Cl)C(F)(F)F)C2(C)C)c(F)c1F` (configuration not stated), which outcome is on record?
The outcome was “inactive”.

For `CC1=C(C(=O)Nc2ccccc2)SCCO1`, which outcome is on record?
The outcome was “inactive”.

Which outcome does the source give for `COP(=S)(OC)Oc1nc(Cl)c(Cl)cc1Cl` here?
Its outcome is “inactive”.

For `CCOc1cc(Oc2ccc(C(F)(F)F)cc2Cl)ccc1[N+](=O)[O-]`, which outcome is on record?
The outcome was “inactive”.

Which outcome does the source give for `Cc1ccc(-c2c(Cl)nc(C#N)n2S(=O)(=O)N(C)C)cc1` here?
Its outcome is “inactive”.

With `CC(Oc1ccc(Cl)cc1Cl)C(=O)O` (configuration not stated) as the compound, how does the outcome read?
The outcome was “inactive”.

Which outcome does the source give for `Fc1ccc(Oc2ccnc3cc(Cl)cc(Cl)c23)cc1` here?
Its outcome is “inactive”.
